Laboratory results from PubChem BioAssay (NCI).
Compounds without any hit were thinned out: in the full panel of roughly 83,000, 20% have a hit.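 Growth was measured after 48 h exposure to one concentration of compound in 96-well plates. Values under 10 count as active.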 Activity calls are given as the source filed them.

How the values were obtained:
Test in all cases: NCI-60 one-dose screen, 48 h (100 = growth as untreated, 0 = no growth, -100 = all killed)
Conditions in all cases: 10 µM unless noted
[1] = test system: NCI-H23 lung
[2] = test system: NCI-H226 lung
[3] = test system: NCI-H322M lung
[4] = test system: HOP-62 NSCLC
[5] = test system: NCI-H460 lung
[6] = test system: HOP-92 NSCLC
[7] = test system: NCI-H522 lung
[8] = test system: A549/ATCC NSCLC
[9] = test system: 786-0 renal
[10] = test system: COLO 205 colon

Measured: growth

CCc1cccc(Sc2cc(C(=O)N3Cc4ccc(OCCN(C)C)cc4C3)ccc2O)c1
inactive: [1] 41.2% | [2] 89.3% | [3] 62.9% | [4] 71.5% | [5] 38.9% | [6] 57.1% | [7] 66.8% | [8] 43.1% | [9] 70.6% | [10] 109%

C/C(=C(\c1ccc(OCCN2CCCCCC2)cc1)c1ccc(OC(=O)Cc2ccccc2)cc1)c1ccc(Cl)cc1
active: [4] 7.91% | [5] -60.1% | [9] -42% | [10] -79.7%
inactive: [1] 48.5% | [2] 91.2% | [3] 73.5% | [6] 49.5% | [7] 38.8% | [8] 31.7%

Cc1[nH]c(/C=C/C(=O)c2ccc(C(F)(F)F)c(F)c2)c(C)c1C(=O)NCC(C)C
inactive: [1] 101% | [2] 98.2% | [3] 101% | [4] 87.7% | [5] 101% | [6] 108% | [7] 99.4% | [8] 95.4% | [9] 103% | [10] 113%

O=C1NC(=C(Cl)Cl)/C(=N/S(=O)(=O)N2CCCCC2)N1
inactive: [1] 53.9% | [2] 89.5% | [3] 92.5% | [4] 62.1% | [5] 94.2% | [8] 93.4%
active: [6] -81.8% | [7] -82.3% | [9] 2.47% | [10] -84.5%

C#Cc1cccc(Oc2ccc(NC(=O)CCl)cc2)c1
inactive: [1] 20.7% [8.25 µM] | [2] 55.9% [8.25 µM] | [3] 100% [8.25 µM] | [4] 83.5% [8.25 µM] | [5] 19% [8.25 µM] | [6] 81.2% [8.25 µM] | [8] 68.3% [8.25 µM] | [9] 74.8% [8.25 µM] | [10] 61.6% [8.25 µM]
active: [7] -32.6% [8.25 µM]

CCNCc1ccc(O)c2ncccc12
inactive: [1] 24.1% | [2] 62.4% | [3] 38% | [4] 27.8% | [5] 20% | [8] 17.6% | [9] 39.6% | [10] 80.7%
active: [6] -8.24% | [7] 8.59%

CCn1cc(C(=O)NN=C2CCCCCC2)c(=O)c2ccc(C)nc21
inactive: [1] 89.5% | [2] 82% | [3] 88.7% | [4] 94.8% | [5] 92.4% | [6] 80.7% | [7] 75.3% | [8] 82.6% | [9] 87.2% | [10] 97.8%

CCOC(=O)c1c(NC(=O)c2ccc(OC)cc2)sc2c(CN(C)C)c(O)ccc12
inactive: [1] 90.6% | [2] 101% | [3] 89.6% | [4] 85% | [5] 60% | [6] 25.3% | [7] 75.1% | [8] 74% | [9] 63.4% | [10] 55.3%

O=C1Nc2ccccc2/C1=C/c1cn(C[C@@H](O)Cn2c3ccccc3c(=O)c3ccccc32)c2ccccc12
inactive: [1] 84.1% | [2] 63.1% | [3] 75.9% | [4] 62.2% | [5] 74.3% | [6] 52.9% | [7] 55.5% | [8] 71.6% | [9] 86.4% | [10] 84.1%

Cn1cc(-c2ccc3cc(-c4ccc(CC(=O)Nc5cc(C(C)(C)C)on5)cc4)cnc3c2)cn1
active: [5] -3.39% | [9] -92.6%
inactive: [1] 46.1% | [2] 43% | [3] 16.5% | [4] 44.4% | [6] 50.9% | [7] 17.2% | [8] 16.5% | [10] 35.3%

Nc1n[nH]c2ccc([C@@H]3Nc4cc5[nH]ncc5cc4[C@H]4C5CCC(C5)[C@@H]34)cc12 (stereo not given in full)
inactive: [1] 27.3% | [2] 15% | [3] 43% | [4] 46.9% | [6] 58.2% | [7] 13.9% | [8] 24.6% | [9] 28.3%
active: [5] 7.16% | [10] -11.9%

Cc1nn(-c2ccccc2)c(N2CCCCC2)c1/C=N/NC(=O)Cn1c(=O)sc2ccccc21
inactive: [1] 82.6% | [2] 92.8% | [3] 76.3% | [4] 77.3% | [5] 81.5% | [6] 65.6% | [7] 64.9% | [8] 66% | [9] 97.2% | [10] 88.2%

CCC(CC)(N(CC(=O)O)CC(=O)O)C(CC)(CC)N(CC(=O)O)CC(=O)O
inactive: [1] 106% | [2] 106% | [3] 122% | [4] 103% | [5] 108% | [6] 95.6% | [7] 100% | [8] 91.3% | [9] 109% | [10] 113%

O=C1/C(=C/c2ccccc2[N+](=O)[O-])COc2ccc(O)cc21
inactive: [1] 18.8% | [2] 66.4% | [3] 60.9% | [4] 29.1% | [5] 29% | [6] 40% | [8] 54.1%
active: [7] -40.8% | [9] -41.3% | [10] -32.6%
